The values that follow come from PubChem BioAssay.

In one assay the target is NADPH oxidase 5 (Homo sapiens) (UniProt Q96PH1). Briefly: compounds shifting NOX5 Amplex Red fluorescence – cell-based, HEK293-NOX5, NOX inhibitor project, primary screen (AID 1161). The settings on record: HEK293-NOX5, ionomycin, 45 min, higher = more signal.
NADPH oxidase 5 (Homo sapiens), sequence (Q96PH1 whole entry, looked up): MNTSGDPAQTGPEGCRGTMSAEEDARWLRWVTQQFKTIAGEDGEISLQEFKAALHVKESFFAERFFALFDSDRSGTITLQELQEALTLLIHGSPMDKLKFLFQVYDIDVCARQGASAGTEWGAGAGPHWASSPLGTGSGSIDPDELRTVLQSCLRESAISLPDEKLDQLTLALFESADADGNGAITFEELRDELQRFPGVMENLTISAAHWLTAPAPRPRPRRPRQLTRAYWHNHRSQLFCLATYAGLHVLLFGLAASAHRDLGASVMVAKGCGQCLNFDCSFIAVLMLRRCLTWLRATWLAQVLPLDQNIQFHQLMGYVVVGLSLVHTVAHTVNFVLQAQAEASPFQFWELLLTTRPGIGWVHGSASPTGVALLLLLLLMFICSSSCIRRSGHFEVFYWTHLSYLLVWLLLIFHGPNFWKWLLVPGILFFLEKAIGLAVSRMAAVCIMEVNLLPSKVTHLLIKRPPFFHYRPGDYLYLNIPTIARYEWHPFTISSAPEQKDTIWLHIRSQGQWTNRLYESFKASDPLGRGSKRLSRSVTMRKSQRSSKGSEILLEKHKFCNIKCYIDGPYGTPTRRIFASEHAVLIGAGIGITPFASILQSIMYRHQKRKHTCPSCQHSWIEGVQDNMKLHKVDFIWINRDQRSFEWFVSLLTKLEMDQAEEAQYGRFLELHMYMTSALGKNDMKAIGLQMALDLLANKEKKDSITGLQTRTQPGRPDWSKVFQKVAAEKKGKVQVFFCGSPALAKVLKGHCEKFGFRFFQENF
Consider `CCOC(=O)C=Cc1cccc(C)c1O`, for which the z-score was -4.98.

For the compound `COC(=O)C1=CC(CCCO)=CC(c2cccs2)N(Cc2cccc(OC(F)(F)F)c2)C=C1C(=O)OC` (stereo unspecified), the z-score was -0.0441.

On to `[N-]=[N+]=Nc1ccccc1[C@@H]1OC(c2ccc(OCCCO)cc2)=N[C@]1(Cc1ccccc1)C(=O)N1CCCCC1`, for which the z-score was -1.77.

For `C=CCNC(=O)[C@@H]1[C@H]2C(=O)O[C@H](c3ccccc3)[C@H](c3ccccc3)N2[C@H](c2ccc(O)cc2)[C@@]12C(=O)N(C(=O)OCCOC)c1ccc(C#CC3=CCCCC3)cc12`, the z-score was determined as 0.344.

For the compound `CCOC(=O)C[C@H]1[C@H](OC(=O)c2cc3ccccc3oc2=O)[C@@H](NC(=O)CC(C)C)c2cc(OCCCO)ccc2N1C(=O)c1ccc2ccccc2n1`, the z-score is 0.7.

On to `NCCCCCNC(=O)[C@@H]1C[C@@H]2C(=O)N[C@@H](CCCCN)C(=O)N2[C@@H]1c1ccc(O)cc1`, for which the z-score amounted to 1.48.

In the case of `CC(C)C(CO)N1C(=O)[C@@H]2C3C(=O)OCCC/C=C\[C@H]3OC23C=CCN(Cn2nnc4ccccc42)C(=O)[C@@H]13` (stereo partly specified), the z-score stood at 1.51.

As to `[N-]=[N+]=NCc1ccccc1C[C@@]1(C(N)=O)N=C(c2ccc(OCCCO)cc2)O[C@@H]1c1ccccc1`, the z-score was -0.235.

Turning to `CCOC(=O)C[C@H]1[C@H](OC(=O)c2ccc(C(=O)c3ccccc3)cc2)[C@@H](NC(=O)CC(C)C)c2cc(OCCCO)ccc2N1C(=O)c1ccccc1`, the z-score came to 1.24.

Turning to `CC(C)[Si](C#C[Si](C(C)C)(C(C)C)C(C)C)(O[C@H](c1ccccc1)c1cn(Cc2ccccc2)nn1)C(C)C`, the z-score was -0.932.

Regarding `COC(=O)C/C=C/C[C@]1(O)C(=O)N(C)c2ccccc21`, the z-score stood at 0.882.

Consider `CN1C(=O)C2C=CC(C(O)c3cccn3C)N(Nc3ccc([N+](=O)[O-])cc3[N+](=O)[O-])C2C1=O` (stereo unspecified), for which the z-score is -1.27.

Turning to `C=CCN1Cc2ccccc2[C@@H]2OC(c3ccc(OCCCO)cc3)=N[C@]2(CC=C)C1=O`, the z-score came to 1.03.

On to `CCCC=C(CCC)[C@@H](NP(=O)(c1ccccc1)c1ccccc1)c1ccc(-c2ccccc2)cc1`, for which the z-score amounted to 2.3.

Regarding `C=C(COC)C(=O)CC[C@@H](OC(C)=O)c1cccc(OCCO)c1`, the z-score is -1.06.

As to `CCOC(=O)C1=CC[C@@H](c2ccccc2F)N(S(=O)(=O)c2ccc(C)cc2)[C@H]1c1ccccc1`, the z-score turned out to be 2.18.

In the case of `O=C1O[C@H](c2ccccc2)[C@H](c2ccccc2)N2[C@H]1[C@@H](C(=O)O)[C@]1(C(=O)Nc3ccc(C#CCCO)cc31)[C@H]2c1ccccc1OCCO`, the z-score amounted to 0.636.

On to `COc1cc2c(cc1O)C(C1CC1)N(C)CC2` (stereo unspecified), for which the z-score is -2.96.

On to `COC(=O)[C@@]1(Cc2ccc(OC)cc2)[C@H]2c3cc(C(=O)N4CCCC4)n(CCO)c3C[C@H]2CN1C(=O)c1ccccc1`, for which the z-score is -4.86.

With `[N-]=[N+]=Nc1ccccc1C[C@]1(C(=O)N2CCOCC2)COC(c2ccc(OCCCO)cc2)=N1`, the z-score was -1.73.

Regarding `O=C1C2C=CC(C(O)c3ccco3)N(Nc3ccccc3F)C2C(=O)N1c1ccccc1` (stereo unspecified), the z-score is -1.64.

As to `CCCCCN1CC=CC23O[C@@H]4/C=C\CCCOC(=O)C4[C@H]2C(=O)N(C(C)CO)[C@@H]3C1=O` (stereo partly specified), the z-score amounted to 1.03.

`COC(=O)c1c(CC[C@@H](CO)NC(=O)N2CCC[C@H]2Cn2cc(C3(O)CCCCC3)nn2)oc(C(C)=O)c1C(=O)OC`: the z-score was -1.37.

For the compound `CCCCNC(=O)c1ccc(C#CC(C)(C)C)c(OC(C)=O)c1`, the z-score was 0.416.

As to `COc1ccccc1CN1C(=O)c2ccccc2[C@](Cc2ccccc2I)(C(=O)O)[C@@H]1c1ccc(CO)cc1`, the z-score was 0.646.

System in the next assay: not listed separately
As to the kind of experiment: compound effects on lung adenocarcinoma cell viability – A549, calcein-AM fluorescence, 48 h, basal, profiling panel (AID 1162). Further: test concentration not given here. The settings on record: higher = more signal.
Regarding `COC(=O)[C@@]1(Cc2ccc(OC)cc2)[C@H]2c3cc(C(=O)N(C)C)n(Cc4ccc(C)o4)c3C[C@H]2CN1C(=O)c1ccccc1`, the z-score is 0.774.

Regarding `CCCCCN1CC=CC23O[C@@H]4/C=C\CCC(C)OC(=O)C4[C@H]2C(=O)N(C(CO)C(C)C)[C@@H]3C1=O` (stereo partly specified), the z-score was -0.588.

In the case of `CCOC(=O)C[C@H]1[C@H](OC(=O)c2ccccc2-c2ccccc2)[C@@H](NC(=O)c2ccc3ccccc3n2)c2cc(OCCCO)ccc2N1C(=O)Cc1ccc(OC)cc1`, the z-score is 0.278.

With `O=C1OCCC/C=C\[C@H]2OC34C=CCN(c5ccc6ccccc6c5)C(=O)[C@H]3N(CCO)C(=O)[C@@H]4C12` (stereo partly specified), the z-score was 0.451.

Regarding `O=C1N(Cc2ccccc2)c2ccccc2C[C@]12N=C(c1ccc(OCCCO)cc1)O[C@@H]2c1ccccc1`, the z-score was -1.25.

As for `O[C@@H](Cc1ccccc1)[C@@H](/C=C/C1CC1)N(CC#Cc1ccccc1)Cc1ccccc1Br`, the z-score is -0.049.

For `O=C(C1N=C(c2ccc(OCCCO)cc2)N(c2ccccc2)O1)N1CCCCC1` (stereo unspecified), the z-score is 0.775.

`CC(C)[Si]1(C(C)C)OCc2cc(-c3ccc(-c4ccc(Cl)c(Cl)c4)o3)nc(-c3ccccc3)c21`: the z-score was -0.715.

Take `COc1ccc([Si](C)(C)[C@@H]2[C@@H](CCO)O[C@]3(C(=O)N(Cc4ccccc4)c4ccc(NC(=O)[C@H](C)O)cc43)[C@H]2C)cc1`: the z-score was -2.21.

Consider `COc1cc(NN2C(C(O)c3ccc(N(C)C)cc3)C=CC3C(=O)N(c4ccccc4)C(=O)C32)cc(OC)c1OC` (stereo unspecified), for which the z-score is -0.0098.

Turning to `Cn1cccc1C(O)C1C=CC2C(=O)N(c3ccccc3)C(=O)C2N1Nc1ccccc1` (stereo unspecified), the z-score is -0.514.

Regarding `CCOC(=O)C=Cc1cccc(C)c1O`, the z-score is -0.877.

With `COC(=O)C1=CC(CCCO)=CC(c2cccs2)N(Cc2cccc(OC(F)(F)F)c2)C=C1C(=O)OC` (stereo unspecified), the z-score is -0.855.

As for `[N-]=[N+]=Nc1ccccc1[C@@H]1OC(c2ccc(OCCCO)cc2)=N[C@]1(Cc1ccccc1)C(=O)N1CCCCC1`, the z-score was -0.523.

Consider `C=CCNC(=O)[C@@H]1[C@H]2C(=O)O[C@H](c3ccccc3)[C@H](c3ccccc3)N2[C@H](c2ccc(O)cc2)[C@@]12C(=O)N(C(=O)OCCOC)c1ccc(C#CC3=CCCCC3)cc12`, for which the z-score was 0.145.

Take `CCOC(=O)C[C@H]1[C@H](OC(=O)c2cc3ccccc3oc2=O)[C@@H](NC(=O)CC(C)C)c2cc(OCCCO)ccc2N1C(=O)c1ccc2ccccc2n1`: the z-score was -0.326.

On to `NCCCCCNC(=O)[C@@H]1C[C@@H]2C(=O)N[C@@H](CCCCN)C(=O)N2[C@@H]1c1ccc(O)cc1`, for which the z-score was -0.0858.

For the compound `CC(C)C(CO)N1C(=O)[C@@H]2C3C(=O)OCCC/C=C\[C@H]3OC23C=CCN(Cn2nnc4ccccc42)C(=O)[C@@H]13` (stereo partly specified), the z-score was 0.225.

`[N-]=[N+]=NCc1ccccc1C[C@@]1(C(N)=O)N=C(c2ccc(OCCCO)cc2)O[C@@H]1c1ccccc1`: the z-score is -0.914.

`CCOC(=O)C[C@H]1[C@H](OC(=O)c2ccc(C(=O)c3ccccc3)cc2)[C@@H](NC(=O)CC(C)C)c2cc(OCCCO)ccc2N1C(=O)c1ccccc1`: the z-score is -1.43.

Take `CC(C)[Si](C#C[Si](C(C)C)(C(C)C)C(C)C)(O[C@H](c1ccccc1)c1cn(Cc2ccccc2)nn1)C(C)C`: the z-score is -0.491.

Take `COC(=O)C/C=C/C[C@]1(O)C(=O)N(C)c2ccccc21`: the z-score is 1.59.

Turning to `CN1C(=O)C2C=CC(C(O)c3cccn3C)N(Nc3ccc([N+](=O)[O-])cc3[N+](=O)[O-])C2C1=O` (stereo unspecified), the z-score is -0.49.

Turning to `C=CCN1Cc2ccccc2[C@@H]2OC(c3ccc(OCCCO)cc3)=N[C@]2(CC=C)C1=O`, the z-score was -0.546.

`CCCC=C(CCC)[C@@H](NP(=O)(c1ccccc1)c1ccccc1)c1ccc(-c2ccccc2)cc1`: the z-score was -1.51.

For `C=C(COC)C(=O)CC[C@@H](OC(C)=O)c1cccc(OCCO)c1`, the z-score was 0.851.

Consider `CCOC(=O)C1=CC[C@@H](c2ccccc2F)N(S(=O)(=O)c2ccc(C)cc2)[C@H]1c1ccccc1`, for which the z-score is -0.982.

Consider `O=C1O[C@H](c2ccccc2)[C@H](c2ccccc2)N2[C@H]1[C@@H](C(=O)O)[C@]1(C(=O)Nc3ccc(C#CCCO)cc31)[C@H]2c1ccccc1OCCO`, for which the z-score is -0.0678.

Regarding `COc1cc2c(cc1O)C(C1CC1)N(C)CC2` (stereo unspecified), the z-score was 0.368.

`COC(=O)[C@@]1(Cc2ccc(OC)cc2)[C@H]2c3cc(C(=O)N4CCCC4)n(CCO)c3C[C@H]2CN1C(=O)c1ccccc1`: the z-score is -0.832.

Regarding `[N-]=[N+]=Nc1ccccc1C[C@]1(C(=O)N2CCOCC2)COC(c2ccc(OCCCO)cc2)=N1`, the z-score was 0.462.

For `O=C1C2C=CC(C(O)c3ccco3)N(Nc3ccccc3F)C2C(=O)N1c1ccccc1` (stereo unspecified), the z-score was -0.356.

For the compound `CCCCCN1CC=CC23O[C@@H]4/C=C\CCCOC(=O)C4[C@H]2C(=O)N(C(C)CO)[C@@H]3C1=O` (stereo partly specified), the z-score is 0.327.

Turning to `COC(=O)c1c(CC[C@@H](CO)NC(=O)N2CCC[C@H]2Cn2cc(C3(O)CCCCC3)nn2)oc(C(C)=O)c1C(=O)OC`, the z-score is -0.615.

Take `CCCCNC(=O)c1ccc(C#CC(C)(C)C)c(OC(C)=O)c1`: the z-score is 0.3.

On to `COc1ccccc1CN1C(=O)c2ccccc2[C@](Cc2ccccc2I)(C(=O)O)[C@@H]1c1ccc(CO)cc1`, for which the z-score is 1.14.
